Bioassay records as filed in PubChem.
Sampled rows, rich in hits. Any-hit rate of the full collection: about 6%.
D1 antagonist: antagonists of human D1 dopamine receptor | HEK293 TREx D1 cells, calcium flux, dopamine EC80; active compounds read low | activity change, negative = inhibition, % at 10 µM | 360,000 tested, 3.2% active | AID 504652; in the data active means activity change below about -30%; further: on the % scale 0 is the no-effect control and ±100 the full control effect
Target sequence (P21728 whole entry, looked up): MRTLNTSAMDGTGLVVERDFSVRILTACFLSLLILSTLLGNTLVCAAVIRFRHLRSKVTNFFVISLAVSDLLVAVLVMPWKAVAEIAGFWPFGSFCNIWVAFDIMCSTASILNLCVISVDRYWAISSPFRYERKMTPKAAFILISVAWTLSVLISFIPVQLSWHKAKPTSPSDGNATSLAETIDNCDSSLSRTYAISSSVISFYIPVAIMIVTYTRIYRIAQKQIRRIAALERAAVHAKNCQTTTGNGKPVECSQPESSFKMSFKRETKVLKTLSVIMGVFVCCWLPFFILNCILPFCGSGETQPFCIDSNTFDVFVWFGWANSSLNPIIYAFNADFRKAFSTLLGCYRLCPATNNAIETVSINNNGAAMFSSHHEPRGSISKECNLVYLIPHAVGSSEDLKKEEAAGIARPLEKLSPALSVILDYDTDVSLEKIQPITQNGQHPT
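Antagonism measured as reduced calcium response to an EC80 dopamine addition following 180 s compound pre-read; cells were inducible HEK293 Trex D1 plated overnight at 30 C, read kinetically at 1 cycle/sec.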
DRD3 agonist: D3 dopamine receptor (human) agonism; AID 652048; 410,000 tested, 0.58% active; D3R DiscoveRx beta-arrestin cells, luminescence, 90 min; max activation, %; P35462; in the data active means max activation above about 30%; further: 0% is about no effect
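Agonist mode: compounds and dopamine controls were applied to plated cells for 90 min at 37 degrees C after an overnight attachment at 1500 cells/well. Luminescent read-out followed 30 - 60 minutes at room temperature with DiscoveRx detection reagent.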
D1 potentiator: enhances dopamine response at the human D1 receptor. P21728. HEK293 TREx D1 cells, calcium flux, dopamine EC20 potentiation. potentiation, % at 10 µM. 360,000 tested, 0.036% active. AID 504651; in the data active means potentiation above about 30%; further: 0% is about no effect
D3 antag: blocks the human D3 dopamine receptor | D3R cells, DiscoveRx beta-arrestin luminescence, antagonist mode; active compounds read low | AID 652054 | max response, negative = inhibition, % | 360,000 tested, 2.5% active; in the data active means max response below about -50%; inconclusive means no clear call, values can overlap the other calls; further: on the % scale 0 is the no-effect control and ±100 the full control effect
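Cells plated overnight at 1500 cells/well, then exposed to library compounds with dopamine controls for 90 minutes at 37 degrees C. DiscoveRx reagent added for 30–60 minutes at room temperature; luminescence read, quantitative HTS format.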
D1 ag: human D1 receptor agonism. 360,000 tested, 1% active. P21728. activation, % at 2 µM. HEK293 T-REx D1 cells, calcium flux, agonist mode; in the data active means activation above about 30%; further: 0% is about no effect
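Inducible HEK293 T-REx D1 cells, force-coupled to calcium signalling, were plated at 4000 cells/well with tetracycline and held overnight at 30 C. After no-wash calcium dye loading, compound-evoked calcium rise over 180 s flagged agonists.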
The depositor's hits bear a star; ? = inconclusive; nt = not tested or not shown; ! = not confirmed by another sample.

SMILES | D1 antagonist | DRD3 agonist | D1 potentiator | D3 antag | D1 ag
CCOc1cc(CNCCO)ccc1OCC(=O)NC(C)(C)C | -6.3 | 4.6 | 1.5 | -4.5 | 2.0
CC(C)Nc1cc(N2CCN(C3CCCCC3)CC2)c2noc3c2c1C(=O)c1ccccc1-3 | -3.1 | -8.4 | -0.5 | nt | 0.2
Cc1ccc(NS(=O)(=O)c2cc([N+](=O)[O-])ccc2NNC(=S)Nc2cc(C)ccc2C)c(C)c1 | -15.1 | -18.4 | 7.7 | -22.7 | 2.0
O=C(CCCn1c(=O)c2cccn2c2cccnc21)NCc1ccccc1Br | -1.6 | -8.9 | -6.5 | nt | 0.1
COc1ccc2[nH]c3c(c2c1)CCN1C(=O)C(CC(=O)NCCC2=CCCCC2)C[C@H](C(=O)N2CCOCC2)[C@@]31CCC1CCCC1 (some centres not stated) | nt | 29.6 | nt | -52.2* | nt
COc1ccc([C@H]2CC(=O)C=C(c3ccccc3OC)C2)cc1OC | -46.1* | 3.9 | -5.8 | 22.8 | 1.0
O=C(Nc1ccc(N2CCOCC2)c(Cl)c1)c1ccco1 | -33.7* | -1.9 | -14.0 | 27.9 | 3.0
CCCSCCCNC(=O)c1sc2nc(C)cc(C)c2c1-n1cccc1 | 4.2 | -7.0 | -1.4 | nt | 1.4
O=[N+]([O-])c1ccc(S(=O)Cc2ccccc2)c([N+](=O)[O-])c1 (configuration not stated) | nt | -38.6 | nt | -101.9* | nt
Cc1csc(NC(=O)CCNS(=O)(=O)c2ccc3c(c2)c(=O)n(C)c(=O)n3C)n1 | 8.8 | 24.4 | 3.8 | -92.8* | -0.9
Cc1ccc(NC(=O)Nc2nnc(N(C)C3CCCCC3)s2)c(Cl)c1 | -3.3 | -15.6 | -0.5 | nt | 1.6
Cn1cccc1CNC(=S)Nc1ccccc1Cl | -41.6* | -16.0 | -10.2 | -2.5 | 4.4
CCOc1ccccc1NC(=O)N1CCN(Cc2cc(=O)n3nc(-c4ccc(C)cc4)sc3n2)CC1 | 1.1 | 4.6 | 1.0 | nt | -0.3
Cc1cc(C)c(-n2nnnc2SCC(=O)c2cc3ccccc3o2)c(C)c1 | -4.4 | -1.2 | -6.8 | -16.2 | 19.2
COc1ccc(C(C)(C)C)cc1S(=O)(=O)N1CCC(C(N)=O)CC1 | -13.1 | -8.4 | 0.1 | -52.4* | 0.9
COc1ccc(C2CCCN2CC(O)COc2ccccc2C(C)C)cc1 (configuration not stated) | -30.2* | -13.4 | -4.8 | ? | 8.9
CCCCN(CC)CCCNC(=O)CS(=O)(=O)Cc1nc(-c2ccc(C)cc2)oc1C | 2.2 | -11.9 | -2.5 | nt | -0.5
CC1c2ccccc2SC(CCCN(C)C)c2ccccc21 (configuration not stated) | -47.7* | -6.5 | -1.2 | ? | 47.9*
Oc1ccc(Br)cc1C1C=C(c2ccc3c(c2)OCO3)NC(c2ccc(F)c(Br)c2)N1 (configuration not stated) | -24.3 | nt | -3.0 | nt | 19.1
Cc1ccc(C)c(NC(=O)CSc2ncc3c(n2)-c2ccccc2N(Cc2ccccc2C)S3(=O)=O)c1 | -2.2 | 4.0 | -2.8 | nt | 2.8
COc1ccc(C(C)=O)cc1CSC(=N)N | -6.4 | -5.0 | 2.4 | -54.1* | 10.5
COc1ccccc1NC(=O)C(=O)Nc1ccccn1 | 11.1 | -4.2 | 0.3 | -83.6* | 7.0
CCOc1ccccc1CNC(=O)CCn1ccc2cc(S(=O)(=O)N3CCCCC3)ccc21 | 8.6 | 0.9 | 3.0 | 5.7 | 48.1*!
CCCc1ccc(OC(C)c2nc(-c3ccc(-n4cccc4)cc3)no2)cc1 (configuration not stated) | -0.4 | -2.9 | -2.2 | nt | 7.5
Cn1cccc1CNC(=S)Nc1ccccc1F | -7.9 | -14.9 | -7.5 | -1.4 | 1.2
SMILES | D1 antagonist | DRD3 agonist | D1 potentiator | D3 antag | D1 ag
CCCCC1CC(CSc2ncn[nH]2)OC1=O (configuration not stated) | -36.4* | 1.0 | 0.5 | 11.6 | -0.4
O=C(Nc1ccc(Cl)cc1Cl)c1cc2ccccc2o1 | 25.5 | -9.0 | -1.1 | 13.2 | 8.0
O=C(Nc1ccc(N2CCOCC2)c(Cl)c1)c1ccc(Cl)cc1 | -30.6* | 1.8 | -5.0 | 4.5 | 13.6
CCN1CCN(CC(=O)Nc2nc3ccc(OC)cc3s2)CC1 | -7.6 | -0.6 | -0.2 | -66.1* | 2.4
Cc1ccc(N=CC2=C(O)CC(c3ccco3)CC2=O)cc1 (configuration not stated) | -37.6* | -2.0 | 2.9 | 14.4 | 3.4
Cc1ncc(CO)c(CNc2ccc(Oc3ccccc3)cc2)c1O | -37.0* | 2.5 | -8.3 | 19.8 | 10.4
O=C(NCCN1CCN(C(=O)c2ccc(Br)cc2)CC1)c1ccc(Br)cc1 | 2.2 | -24.0 | -6.4 | -98.1* | 6.1
Cc1ccc(NC(=O)c2cnc3sc(N4CCOCC4)nn3c2=O)cc1N(C)C | -3.8 | 3.0 | -3.0 | nt | 1.0
O=C(COC(=O)C1CC1)Nc1ccc(Oc2ccccc2)cc1 | -35.3* | -4.1 | -6.7 | -23.2 | 4.2
O=C(Oc1cc(-c2ccccc2)no1)c1ccc(F)cc1 | -46.6* | 0.0 | 0.1 | 3.8 | 0.9
CC(C)C[C@@H](COc1ccccc1)N1CCN(CCc2ccccc2)CCC1=O | 1.4 | -45.0 | -7.0 | ? | 1.1
N#Cc1c(N)n(-c2cccc(Cl)c2)c2nc3ccccc3nc12 | 16.8 | 0.9 | -2.4 | nt | 1.2
COCC1CCN(C(=O)c2cc(COc3cccc4cnccc34)on2)CC1 | -12.2 | 2.6 | -6.6 | 14.9 | 21.7
CC(C(=O)NC1CCCC1)N1CCN(Cc2ccccc2)CC1 (configuration not stated) | 4.5 | -21.0 | 0.9 | -3.4 | 5.2
O=C(Cn1cc(COc2ccccc2[N+](=O)[O-])nn1)c1ccc(O)cc1 | nt | 37.1* | nt | -8.8 | nt
NCCOc1ccc(C23CC4CC(CC(C4)C2)C3)cc1 | 55.9 | 3.5 | 35.9* | 35.2 | 126.7*
CCOC(=O)N1CCC(NC(=O)c2ccc(Cl)cc2)CC1 | -7.6 | 5.4 | -2.3 | 2.1 | 2.9
CNCc1ccccc1Sc1cccc(O)c1 | -1.5 | -10.2 | -7.0 | -15.5 | 10.4
Cc1cccc(N2CCN(C(=O)c3cc4c(=O)n(C)c5ccccc5c4s3)CC2)c1C | 3.3 | 5.8 | 0.2 | nt | 2.5
Cc1cccc(Cn2cccc2CNS(=O)(=O)c2ccccc2F)c1 | -6.6 | 0.0 | 1.8 | nt | 4.4
C=CCn1c(=N)n(CC(O)COc2ccccc2OC)c2ccccc21 (configuration not stated) | -17.5 | -1.6 | -4.5 | 6.9 | 2.6
COC(=O)C1=CN(Cc2ccc(F)cc2)C=C(C(=O)OC)C1c1cc(OC)c(OC)c(OC)c1 | -40.9* | 4.7 | -8.4 | 9.7 | 0.1
